From PubChem BioAssay (EPA / NIEHS) come the findings set out here.

What all share (conditions): mRNA level, 48 h; actives raise or lower the signal
Read-out in assay [1]: Potassium channel subfamily K member 1 (KCNK1), KCNK1 (gene 3775)
The assay is described as follows: LTEA_HepaRG_KCNK1: Life Technologies and Expression Analysis (LTEA) Assay for Potassium channel subfamily K member 1 (KCNK1) using HepaRG (AID 2283511). The procedure, abridged:
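HepaRG, 48 h exposure, 8-pt half-log series top 100 uM, 0.5% DMSO vehicle, duplicates. Readout: KCNK1 transcript by qRT-PCR (Fluidigm array), housekeeping-normalized; bidirectional curve fit relative to DMSO baseline.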

Read-out in assay [2]: Keratin 19 (KRT19), KRT19 (gene 3880)
In words: LTEA_HepaRG_KRT19: Life Technologies and Expression Analysis (LTEA) Assay for Keratin 19 (KRT19) using HepaRG (AID 2283512). In a few lines:
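KRT19 transcript levels, measured by Fluidigm qRT-PCR against three housekeeping genes, are fitted for gain or loss of signal relative to DMSO. Human HepaRG cells receive test chemicals (top 100 uM, half-log steps, 0.5% DMSO) for 48 hours.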

Read-out in assay [3]: JUN Transcription Factor, JUN (gene 3725)
In words: LTEA_HepaRG_JUN: Life Technologies and Expression Analysis (LTEA) Assay for JUN Transcription Factor using HepaRG (AID 2283513). In a few lines:
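HepaRG, 48 h exposure, 8-pt half-log series top 100 uM, 0.5% DMSO, duplicate. JUN mRNA by qRT-PCR (Fluidigm), housekeeping-normalized (ACTB/GAPDH/POLR2A); bidirectional curve fit vs DMSO baseline.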

Read-out in assay [4]: Lipase C (LIPC), LIPC (gene 3990)
The assay is described as follows: LTEA_HepaRG_LIPC: Life Technologies and Expression Analysis (LTEA) Assay for Lipase C (LIPC) using HepaRG (AID 2283514). In a few lines: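 HepaRG, 48 h exposure, 8-pt half-log series from 100 uM in 0.5% DMSO, duplicates. Readout: LIPC mRNA by Fluidigm qRT-PCR, housekeeping-normalized (ACTB/GAPDH/POLR2A). Gain or loss fitted bidirectionally against DMSO baseline.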

Read-out in assay [5]: Lipoprotein lipase (LPL), LPL (gene 4023)
In words: LTEA_HepaRG_LPL: Life Technologies and Expression Analysis (LTEA) Assay for Lipoprotein lipase (LPL) using HepaRG (AID 2283515). The procedure, abridged:
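HepaRG, 48 h exposure, 8-pt half-log dilutions from 100 uM, 0.5% DMSO vehicle, duplicates; qRT-PCR (Fluidigm array) of LPL mRNA vs housekeeping genes; bidirectional curve fit relative to DMSO baseline.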

Read-out in assay [6]: MicroRNA 122 (MIR122), gene 406906
In words: LTEA_HepaRG_MIR122: Life Technologies and Expression Analysis (LTEA) Assay for MicroRNA 122 (MIR122) using HepaRG (AID 2283516). Also: the transcript read is the microRNA miR-122. The procedure, abridged:
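qRT-PCR read-out (TaqMan, Fluidigm array), normalized to three housekeeping genes; HepaRG cells dosed 48 h at 8 concentrations up to 100 uM in 0.5% DMSO, duplicate; gain or loss fitted against DMSO baseline.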

Read-out in assay [7]: matrix metalloproteinase-10 (MMP10), MMP10 (gene 4319)
In words: LTEA_HepaRG_MMP10: Life Technologies and Expression Analysis (LTEA) Assay for matrix metalloproteinase-10 (MMP10) using HepaRG (AID 2283517). In a few lines: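 Transcript levels come from Fluidigm qRT-PCR normalized to three housekeeping genes, with curves fitted bidirectionally against 0.5% DMSO. Human HepaRG cells were dosed for 48 hours at concentrations up to 100 uM.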

Read-out in another assay: MYC, MYC (gene 4609)
The assay is described as follows: LTEA_HepaRG_MYC: Life Technologies and Expression Analysis (LTEA) Assay for MYC using HepaRG (AID 2283518). In a few lines: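 HepaRG, ~100,000 cells/well, collagen I; 48 h plating; serum-free induction medium; 48 h dosing, duplicate, 100 uM top, half-log, 0.5% DMSO; total RNA → qRT-PCR MYC; gain/loss fit vs DMSO.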

Read-out in assay [8]: matrix metalloproteinase-3 (MMP3), MMP3 (gene 4314)
In words: LTEA_HepaRG_MMP3: Life Technologies and Expression Analysis (LTEA) Assay for matrix metalloproteinase-3 (MMP3) using HepaRG (AID 2283519). In a few lines:
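qRT-PCR read-out of MMP3 mRNA (normalised to three housekeeping genes) in HepaRG liver cells after 48 h chemical exposure; 8-point half-log series, top 100 uM, 0.5% DMSO vehicle. Bidirectional curve fitting against DMSO baseline.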

Read-out in assay [9]: Paternally Expressed 10 (PEG10), PEG10 (gene 23089)
The assay is described as follows: LTEA_HepaRG_PEG10: Life Technologies and Expression Analysis (LTEA) Assay for Paternally Expressed 10 (PEG10) using HepaRG (AID 2283520).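 As to AC50: differentiated HepaRG human liver cells in serum-free induction medium with 0.5% DMSO; PEG10 transcript by qRT-PCR normalised to ACTB GAPDH and POLR2A.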 In a few lines:
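qRT-PCR read-out: PEG10 mRNA normalised to three housekeeping genes, fitted bidirectionally against 0.5% DMSO vehicle. HepaRG cells received test chemicals for 48 h in serum-free induction medium, 8 points, top 100 uM, half-log steps.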

Calls of active or inactive are those of the source. The calls were made as follows: active = hit-call score of the fitted dose curve at least 0.9, where 1 is the maximum; inactive = score below 0.9.

Turning to `Cc1cc(CCN2CCN(c3nsc4ccccc34)CC2)cc2c1NC(=O)CC2(C)C`, the compound was classed as inactive in assay [1], in assay [3], in assay [7], in assay [8] and in [9]. The AC50 in [2] is 50 µM (active); in [4], 81.6 µM (active); in assay [5], 50 µM (active); in assay [6], 78.5 µM (active); with MYC, MYC (gene 4609), 87.1 µM (active).

With `O=c1c(-c2ccc(O)cc2)coc2cc(O)ccc12`, the compound was called inactive in [1], in assay [2], in assay [4], in assay [5], in assay [6] and in assay [7]. Besides, the outcome with MYC, MYC (gene 4609) was “inactive”; in assay [9], “inactive”.

For the compound `CC(C)(C)c1ccc(O)c(C(C)(C)C)c1`, the AC50 in assay [1] is 0.0804 µM (active). Moreover, the compound was classed as inactive in assay [2], in assay [3], in assay [4], in [5], in assay [6] and in assay [7]. The outcome with MYC, MYC (gene 4609) is “inactive”; in [8], “inactive”; in [9] it was “inactive”.

Take `O=C(OCCOCCOC(=O)c1ccccc1)c1ccccc1`: the compound was called inactive in assay [2], in assay [3], in assay [4], in assay [5], in assay [6] and in [7]. In addition, the outcome is “inactive” with MYC, MYC (gene 4609); “inactive” in assay [8]; “inactive” in assay [9].

As for `CC(C)(C)c1cccc(C(C)(C)C)c1O`, the compound was called inactive in [1], in assay [2], in [3], in [4], in assay [5] and in [6]. Moreover, the outcome in assay [7] was “inactive”; with MYC, MYC (gene 4609), “inactive”; in assay [8] it was “inactive”; in [9], “inactive”.

Regarding `CCCOc1sc(C(=O)N2CCC(c3cc(CN)ccc3F)CC2)c(C)c1Br`, the result in [1], in [2], in assay [4], in assay [5], in [6] and in [7] was inactive. The outcome in the assay with MYC, MYC (gene 4609) is “inactive”; in assay [8] it was “inactive”; in assay [9], “inactive”.

With `CCN(CC)CCNc1ccc(CNC=O)c2sc3ccc(OC)cc3c(=O)c12`, the AC50 was 75.2 µM (active) in assay [1]; 12.7 µM (active) in assay [2]; 81.8 µM (active) in [5]; 27.5 µM (active) in assay [6]; 78.5 µM (active) in [7]; 86.4 µM (active) in [8]. Further, the AC50 in [9] was 62 µM (active). The outcome in assay [4] is “inactive”; in the assay with MYC, MYC (gene 4609), “inactive”.

As to `CC(C)(C)c1cc(C(C)(C)C)c(O)c(C(C)(C)C)c1`, the compound was called inactive in [1], in [2], in [4], in assay [5], in assay [6] and in [7]. Moreover, the outcome in the assay with MYC, MYC (gene 4609) is “inactive”; in assay [8], “inactive”; in assay [9], “inactive”.

With `NC(=O)N(O)[C@@H]1C=C[C@H](Oc2cccc(Oc3ccc(F)cc3)c2)C1`, the compound was called inactive in assay [2]. The AC50 in assay [3] is 76.6 µM (active); in [4], 36.4 µM (active); in [5], 50 µM (active); in [6], 68 µM (active); in [7], 64.8 µM (active); with MYC, MYC (gene 4609) it was 72.7 µM (active). Besides, the values for the AC50 in assay [8] and in assay [9] were 85.9 µM (active) and 5.31 µM (active), respectively.

With `C[C@@H]1C[C@H]2[C@@H]3CCC4=CC(=O)C=C[C@]4(C)[C@@]3(F)[C@@H](O)C[C@]2(C)[C@@]1(O)C(=O)COP(=O)(O)O`, the call in [1], in assay [2], in assay [3], in [4], in assay [5] and in assay [6] was inactive. Moreover, the outcome in assay [7] was “inactive”; with MYC, MYC (gene 4609), “inactive”; in [8] it was “inactive”; in assay [9] it was “inactive”.

For the compound `CC1=C(/C=C/C(C)=C/C=C/C(C)=C/C(=O)O)C(C)(C)CCC1`, the AC50 in assay [1] was 10.2 µM (active); with MYC, MYC (gene 4609) it was 22.7 µM (active); in [8], 18 µM (active); in assay [9], 9 µM (active). Further, the call in assay [4], in assay [5], in assay [6] and in assay [7] was inactive.

As to `COCC(C)OCC(C)O` (stereo not given), the outcome in assay [1], in assay [2], in assay [4], in assay [5], in assay [6] and in assay [7] was inactive. For the same compound, the outcome with MYC, MYC (gene 4609) was “inactive”; in assay [8] it was “inactive”; in assay [9], “inactive”.

Turning to `C=C(C)C(=O)OCCC(F)(F)C(F)(F)C(F)(F)C(F)(F)C(F)(F)C(F)(F)F`, the compound was classed as inactive in assay [1], in assay [2], in assay [3], in assay [4], in assay [5] and in [6]. The outcome is “inactive” in assay [7]; “inactive” with MYC, MYC (gene 4609); “inactive” in assay [8]; “inactive” in assay [9].

Regarding `c1ccc2cc3c(ccc4ccccc43)cc2c1`, the compound was called inactive in [1], in assay [3], in assay [7] and in assay [8]. For the same compound, the AC50 in assay [2] is 5.58 µM (active); in [4] it was 12.7 µM (active); in assay [5] it was 7.72 µM (active); in [6], 15 µM (active); in the assay with MYC, MYC (gene 4609), 13.4 µM (active); in [9], 12.1 µM (active).
